SW480 rerep = induces DNA re-replication in SW480 colon adenocarcinoma cells | SW480 DNA re-replication, Hoechst DNA content imaging, 48 h | Potency, µM (top dose mostly 46.1 µM), hits mostly activators | actives 1.8% (n = 340,000); also: nearly all actives have a fitted effect of over 55% in size
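Per well, 250 cells were exposed to pinned compound for 48 hr. Nuclear DNA was visualised with Hoechst (40 min, 37 C) and total object intensity recorded by fluorescence scanning.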
MCF10A rereplic = induces DNA re-replication in MCF 10a normal breast cells; MCF 10A DNA re-replication, Hoechst nuclear intensity, 48 h; Potency, µM (series often up to 46.1 µM), most hits filed as activators; actives 2.9% (n = 350,000); also: nearly all actives have a fitted effect of over 50% in size
p53 reactivation = mutant p53 re-activation in reporter cells. AID 504706. Potency, µM (titrated, usually from 92.2 µM), most hits filed as activators. H1299 p53-A138V BP100-luciferase reporter, luminescence, 24 h. actives 0.063% (n = 320,000); also: nearly all actives have a fitted effect of over 45% in size
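p53-null H1299 cells stably carrying temperature-sensitive p53-A138V and a BP100-luciferase reporter were pinned with compounds (4-point, 1:5 series) and held 24 hrs at 37 deg C. Luminescence was read 10 min after detection reagent.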
ELG1 repair inh = inhibitors of ELG1-dependent DNA repair in HEK293T cells | HEK293T ELG1-luciferase reporter, luminescence, 16 h; DNA damage induced by 5-fluorouridine | Potency, µM (highest dose often 46.1 µM), usual class: inhibitors | actives 2.3% (n = 330,000) | AID 504467; also: nearly all actives have a fitted effect of over 55% in size
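HEK293T cells expressing luciferase-tagged ELG1 (2,000/well) received 5-Fluorouridine plus compound or DMSO for 16 hr at 37 °C. Luciferase was read by ONE-Glo luminescence after 30 min at room temperature.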
ELG1 genotox = induces genotoxicity in HEK293T cells with luciferase-tagged ELG1. HEK293T ELG1-luciferase reporter, luminescence, 16 h. Potency, µM (doses to about 46 µM), most hits filed as activators. actives 1.3% (n = 330,000); also: nearly all actives have a fitted effect of over 60% in size
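Cells (2,000/well) expressing the ELG1-luciferase fusion are dosed by pin tool and kept 16 hr at 37 °C, 5% CO2. Signal comes from ONE-Glo luciferase reagent after 30 min at room temperature.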
A-T KAP1 phos = candidate therapy for ataxia-telangiectasia; Potency, µM (series often up to 57.5 µM), usual class: activators; F2112 A-T fibroblasts, KAP-1 phosphorylation AlphaLISA; neocarzinostatin DNA damage 30 min before lysis; actives 0.19% (n = 320,000); AID 485349; also: nearly all actives have a fitted effect of over 45% in size
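hTERT-immortalized A-T patient fibroblasts (F2112), 500 cells/well in OPTI-MEM, 1% FBS, got compounds for 60 min, then NCS for 30 min at 37C. Lysates were then assayed for phospho-KAP-1 by AlphaLISA (anti-pKAP1 donor, anti-KAP1 acceptor beads), 6 hr at 25C.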
ELG1 FLuc counter = luciferase inhibition in cell-free luciferin readout for ELG1 hits | shares compounds with ELG1 repair inh | cell-free firefly luciferase luminescence counter-screen, ViewLux | Potency, µM (doses to about 46.1 µM), usual class: inhibitors | actives 3% (n = 350)
ELG1-Luc inh = inhibits ELG1-dependent DNA repair in HEK293T cells, confirmed | shares compounds with ELG1 repair inh | HEK293T ELG1-luciferase levels, luminescence; cells co-treated with 5-fluorouridine | Potency, µM (highest dose often 46.1 µM), actives largely listed as inhibitors | actives 68% (n = 670); also: nearly all actives have a fitted effect of over 55% in size
ELG1-Luc MMS = confirmation of human ELG1 repair inhibitors, MMS stimulated; shares compounds with ELG1 repair inh; HEK293T luciferase-tagged ELG1 level, MMS stimulated; Potency, µM (top dose mostly 46.1 µM), hits mostly inhibitors; actives 53% (n = 670); AID 624249; also: nearly all actives have a fitted effect of over 60% in size
ELG1 5-FU = confirmation of ELG1 repair inhibitors: viability with 5FU. shares compounds with ELG1 repair inh. cell viability with 5-FU, ELG1-dependent repair. Potency, µM (series often up to 46.1 µM), usual class: cytotoxic. 670 tested, under 10 active;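 also: ELG1-luc HEK293T cells cotreated with 5-fluorouridine at 10 µM final; viability measured 16 h after compound addition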
ELG1 MMS cell = confirmation of ELG1 repair inhibitors: viability with MMS | shares compounds with ELG1 repair inh | Cell viability with MMS, ELG1-dependent DNA repair | Potency, µM (series often up to 46.1 µM), actives largely listed as cytotoxic | actives 33% (n = 670) | AID 624251;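 also: ELG1-luc HEK293T cells co-treated with 10 µM MMS; viability read 16 h after compound addition; nearly all actives have a fitted effect of over 60% in size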
Cell viab unstim = unstimulated viability counter-screen for ELG1 repair hits. AID 624252. actives 8% (n = 900). shares compounds with ELG1 repair inh. Potency, µM (titrated, usually from 45.9 µM), hits mostly cytotoxic. cell viability counter-screen, unstimulated, luminescence;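 also: compound exposure lasted 16 hours before reading; nearly all actives have a fitted effect of over 55% in size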
FLuc biochem = counter-screen for ELG1 repair inhibitors: firefly luciferase inhibition; shares compounds with ELG1 repair inh; purified firefly luciferase, luminescence counter-screen; Potency, µM (doses to about 57.5 µM), hits mostly inhibitors; actives 10% (n = 350); AID 624253
Hits are given with their value; . = inactive; ? = inconclusive; / = not tested or not shown. Hits are enriched below; roughly 7.1% of the tested compounds scored in any of these assays. Calls follow the shape of the dose curve; as a rule, active = well fitted curve in the direction sought with a large enough effect; inconclusive = small, poorly fitted or top-dose-only effect, or another doubt; inactive = no such curve, though single readings can be large; an effect the other way counts as inactive or inconclusive.

SMILES	SW480 rerep	MCF10A rereplic	p53 reactivation	ELG1 repair inh	ELG1 genotox	A-T KAP1 phos	ELG1 FLuc counter	ELG1-Luc inh	ELG1-Luc MMS	ELG1 5-FU	ELG1 MMS cell	Cell viab unstim	FLuc biochem
COCC(C)OC(=O)c1c(N)n(Cc2ccco2)c2nc3ccccc3nc12 (stereo unspecified)	.	.	/	/	/	/	/	/	/	/	/	/	/
NC(=S)c1cn(C2OC(CO)C(O)C2O)c2ncnc(N)c12 (stereo unspecified)	.	?	.	0.41µM	.	.	?	0.16µM	0.32µM	.	2µM	?	.
OC[C@@H](O)[C@H]1O[C@@H]2OC(C(Cl)(Cl)Cl)O[C@H]2[C@H]1O (stereo partly specified)	.	.	/	/	/	/	/	/	/	/	/	/	/
O=[N+]([O-])c1ccc(F)c([N+](=O)[O-])c1	.	.	/	/	/	/	/	/	/	/	/	/	/
COc1ccc(C(Nc2ccccc2)P(=O)(Oc2ccccc2)Oc2ccccc2)cc1 (stereo unspecified)	?	.	.	?	.	.	.	7.1µM	?	?	?	?	.
C=C[C@@H]1CN2CC[C@H]1C[C@H]2[C@H](O)c1ccnc2ccccc12	.	.	/	/	/	/	/	/	/	/	/	/	/
C=C1C(=O)O[C@@H]2C[C@@H](C)[C@@H]3C=CC(=O)[C@@]3(C)[C@@H](O)[C@H]12	?	0.92µM	.	4.1µM	/	.	?	?	0.0045µM	?	0.0056µM	2.8µM	7.3µM
O=C(NCc1cc(C(F)(F)F)ccc1Cl)c1cccc2c1C(=O)c1ccc(Cl)cc1S2(=O)=O	/	/	.	?	.	.	/	/	/	/	/	/	/
C[C@@H]1O[C@@H](O[C@H]2C[C@@H](O)[C@]3(CO)[C@H]4[C@H](O)C[C@]5(C)[C@@H](C6COC(=O)C6)CC[C@]5(O)[C@@H]4CC[C@]3(O)C2)[C@H](O)[C@H](O)[C@H]1O (stereo partly specified)	5.2µM	?	.	1.5µM	.	.	?	2.5µM	1.6µM	?	3.2µM	?	.
CC(=O)OC[C@]12CCC(C)=C[C@H]1O[C@@H]1[C@H](O)[C@@H](OC(C)=O)[C@@]2(C)[C@]12CO2	?	.	?	0.018µM	.	.	?	0.028µM	0.018µM	.	0.044µM	?	.
CN[C@@H]1C[C@@]2(C)O[C@@H]([C@@H]1OC)n1c3ccccc3c3c4c(c5c6ccccc6n2c5c31)C(=O)NC4	/	/	/	/	/	/	0.71µM	0.5µM	0.32µM	11µM	1µM	5µM	.
ClC1=C(Cl)C2(Cl)C3C4CC(C5OC45)C3C1(Cl)C2(Cl)Cl (stereo unspecified)	.	.	/	/	/	/	/	/	/	/	/	/	/
CCC1OC2(C)C(O)C(/C=C/C=C/C=C/c3oc(=O)cc(OC)c3C)OC1(C)C2OC(C)=O (stereo unspecified)	/	/	/	/	/	/	?	2.2µM	0.2µM	.	0.16µM	?	.
Brc1ccc(Oc2ccc(Br)cc2Br)c(Br)c1	.	?	?	?	.	.	/	/	/	/	/	/	/
CC1(C)Cc2c(c(N3CCOCC3)nc3sc4c(NCc5ccccc5)nnnc4c23)CS1	?	.	.	13µM	.	.	.	2.5µM	.	?	.	.	.
CCCCCC1C(=O)O[C@H](C)[C@@H](NC(=O)c2cccc(NC=O)c2O)C(=O)OC(C)C1OC(=O)CC(C)C (stereo partly specified)	/	/	/	/	/	/	.	.	0.014µM	.	0.014µM	?	.
C[C@]12CC[C@@H]3c4ccc(O)cc4C(=O)C[C@H]3[C@@H]1CC[C@@H]2O	.	.	/	/	/	/	/	/	/	/	/	/	/
CCOC(=O)c1cccc(NS(=O)(=O)c2ccc(NC(C)=O)cc2)c1	.	.	.	4.6µM	.	.	/	13µM	10µM	.	11µM	?	/
CC(=O)c1c(C)n(C2CCCCC2)c2ccc(O)cc12	.	.	.	?	.	.	/	1.3µM	?	.	.	?	/
C[N+]12CCC(CC1)[C@@H](OC(=O)C(O)(c1ccccc1)c1ccccc1)C2	.	.	/	/	/	/	/	/	/	/	/	/	/
COc1ccc2c(c1)[nH]c1c(C)nccc12	?	?	.	2µM	/	.	/	2.8µM	11µM	.	?	.	/
